Source: PubChem BioAssay
Hits are enriched below; roughly 1.8% of the tested compounds scored in any of these assays.
ABCB6 inh MLPCN – ABCB6 transporter inhibitors, primary screen, K562-ABCB6 cells, flow cytometry, MLPCN library; AID 602162, 2011; ATP-binding cassette sub-family B member 6 (Homo sapiens), Q9NP58; K562-ABCB6 porphyrin accumulation, 1 h; hits give low values; 360,000 compounds, 0.19% hits; fluorescence ratio to DMSO, % at 10 µM;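 active means fluorescence ratio to DMSO below 75%, the collection mean minus 3 SD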;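 further: signal is porphyrin accumulated inside mitochondria; lower ratio means ABCB6 inhibition with less porphyrin fluorescence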
Target sequence (Q9NP58 whole entry, looked up): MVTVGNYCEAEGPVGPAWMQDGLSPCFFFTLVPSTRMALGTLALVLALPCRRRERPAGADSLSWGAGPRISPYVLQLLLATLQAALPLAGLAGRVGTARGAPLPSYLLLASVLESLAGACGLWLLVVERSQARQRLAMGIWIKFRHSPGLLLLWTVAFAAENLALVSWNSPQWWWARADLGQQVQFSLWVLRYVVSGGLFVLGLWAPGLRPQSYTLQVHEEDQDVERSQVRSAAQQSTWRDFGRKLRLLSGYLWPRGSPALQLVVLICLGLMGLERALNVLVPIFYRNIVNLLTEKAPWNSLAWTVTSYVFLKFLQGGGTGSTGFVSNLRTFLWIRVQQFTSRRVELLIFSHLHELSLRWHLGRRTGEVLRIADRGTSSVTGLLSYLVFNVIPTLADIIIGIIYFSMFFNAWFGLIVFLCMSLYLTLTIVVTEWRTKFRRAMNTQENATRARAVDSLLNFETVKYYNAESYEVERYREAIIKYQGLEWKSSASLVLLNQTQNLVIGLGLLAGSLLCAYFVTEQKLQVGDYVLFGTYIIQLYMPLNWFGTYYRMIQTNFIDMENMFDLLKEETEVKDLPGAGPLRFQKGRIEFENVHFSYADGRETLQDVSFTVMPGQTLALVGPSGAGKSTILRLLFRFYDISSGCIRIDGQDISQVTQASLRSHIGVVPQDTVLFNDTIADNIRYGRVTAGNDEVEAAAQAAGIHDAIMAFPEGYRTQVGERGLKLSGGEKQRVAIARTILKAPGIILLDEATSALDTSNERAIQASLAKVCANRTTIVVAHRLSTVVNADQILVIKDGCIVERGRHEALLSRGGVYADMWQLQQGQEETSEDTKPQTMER
Myeloid diff MLP – induction of myeloid progenitor differentiation, primary screen, cell-based, flow cytometry, MLPCN library | ER-HoxA9 myeloid progenitors, lysozyme-GFP differentiation | calls only at 10 µM | 360,000 compounds, 1% hits | AID 624256, 2012;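 active means normalized GFP-positive differentiation at or above the plate's own cutoff, the solvent-only control mean plus 3 SD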;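 further: cells exposed to compound for four days before flow analysis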
Exocytosis inh – LAMP-1 surface exposure blockers, TALL-104 cells – cell-based, flow cytometry, MLPCN library, primary screen; TALL-104 LAMP-1 surface exposure; cells stimulated with thapsigargin and PMA; inhibition, % at 10 µM; 360,000 compounds, 0.66% hits; AID 651702, 2012;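 active means inhibition above about 55%, limit read from the data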
Myeloid diff – inducers of myeloid progenitor differentiation, confirmation, cell-based, GFP/Mac1 flow cytometry, cherry pick 01; shares compounds with Myeloid diff MLP; ER-HoxA9 myeloid progenitors, GFP/Mac1 double-positive flow; calls only; 2,300 compounds, 2% hits;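 active means share of green or green-and-red cells above 9 and 9% in run 1 or 4 and 3% in run 2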
GFP autofluor – counter-screen for myeloid differentiation promoters: compound fluorescence; shares compounds with Myeloid diff MLP; ER-HoxA9 myeloid progenitors, no estrogen, GFP autofluorescence flow cytometry; vehicle wells 0%, positive control 100%; fluorescence response, % (concentration not given with the values); 2,300 compounds, 7.4% hits; AID 651707;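 active means over 5% cells positive for green fluorescent reporter, or over 2% positive for both it and APC stain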
A number is an active result.

For CC(C)(C)CC(C)(C)c1ccc(O)c(Cc2ccc(Cl)cc2Cl)c1 the results were ABCB6 inh MLPCN inactive, Myeloid diff MLP inactive and Exocytosis inh inactive.
For CCN1C(=O)[C@H]2[C@@H](c3ccc(-c4ccc(C(C)=O)cc4)c(OC)c3)N[C@@](Cc3ccccc3)(C(=O)OC)[C@H]2C1=O the results were ABCB6 inh MLPCN inactive, Myeloid diff MLP inactive and Exocytosis inh inactive.
Screening O=C(c1ccc(S(=O)(=O)N2CCOCC2)cc1)N1CCN(c2ccc(F)cc2)CC1 returned ABCB6 inh MLPCN inactive, Myeloid diff MLP inactive, Exocytosis inh inactive, Myeloid diff inactive and GFP autofluor inactive.
O=S1(=O)C=C[C@@H](COCc2ccccc2)N1Cc1ccc(Br)cc1 was read as ABCB6 inh MLPCN inactive, Myeloid diff MLP inactive and Exocytosis inh inactive.
OC[C@@H]1CN(Cc2ccccc2)C[C@H](n2cnc3c(NCc4ccco4)ncnc32)O1 was read as ABCB6 inh MLPCN inactive, Myeloid diff MLP active, Exocytosis inh inactive, Myeloid diff inactive and GFP autofluor inactive.
CCN(CC(=O)Nc1c(F)cccc1F)C(=O)c1cccn1C was read as ABCB6 inh MLPCN inactive, Myeloid diff MLP inactive and Exocytosis inh inactive.
COc1ccc(-c2nn3c(-c4cccc(C)c4)nnc3s2)cc1OC was read as ABCB6 inh MLPCN inactive, Myeloid diff MLP inactive, Exocytosis inh inactive, Myeloid diff inactive and GFP autofluor inactive.
Screening C=CCN(c1ccccc1OC)S(=O)(=O)c1cccc(C(=O)NCc2ccco2)c1 returned ABCB6 inh MLPCN inactive, Myeloid diff MLP inactive and Exocytosis inh inactive.
Screening COc1ccc(CN2CCc3c([nH]c4ccccc34)C2)cc1Br returned ABCB6 inh MLPCN inactive, Myeloid diff MLP inactive and Exocytosis inh inactive.
COc1ccccc1CNC(=O)C(=O)NCC1OCCN1S(=O)(=O)c1ccc(Br)cc1 (stereo unspecified) was read as ABCB6 inh MLPCN inactive and Exocytosis inh inactive.
For COC1(OC)N=C(N)C2(C#N)C(c3ccc(F)cc3)C12C#N (stereo unspecified) the results were ABCB6 inh MLPCN inactive, Myeloid diff MLP inactive and Exocytosis inh inactive.
`CC12Cc3ccc4ccccc4c3C=C1C[N+](C)(C)C2` (stereo unspecified) gave ABCB6 inh MLPCN inactive, Myeloid diff MLP inactive and Exocytosis inh inactive.
CCCCC1C2C(=O)N(c3ccc(C)cc3)C(=O)C2ON1c1ccccc1 (stereo unspecified) was read as ABCB6 inh MLPCN inactive, Myeloid diff MLP inactive and Exocytosis inh inactive.
CCCOc1ccc(Cc2nn3c(=O)/c(=C/c4ccco4)sc3nc2=O)cc1 was read as ABCB6 inh MLPCN inactive, Myeloid diff MLP inactive, Exocytosis inh inactive, Myeloid diff inactive and GFP autofluor inactive.
Screening CCN1/C(=C/C=C/C=C/C=C/c2sc3ccccc3[n+]2CC)Sc2ccccc21 returned ABCB6 inh MLPCN inactive, Myeloid diff MLP inactive, Exocytosis inh inactive, Myeloid diff inactive and GFP autofluor 43.
CNC[C@H](CC1CCCCC1)NC[C@H](CO)NCCc1cccc(C(F)(F)F)c1 was read as ABCB6 inh MLPCN inactive, Myeloid diff MLP active, Exocytosis inh inactive, Myeloid diff inactive and GFP autofluor inactive.
Screening O=C(Nc1ccccc1C(=O)NCC1CCCO1)c1ccc(Cl)cc1 (stereo unspecified) returned ABCB6 inh MLPCN inactive, Myeloid diff MLP inactive and Exocytosis inh inactive.
`COc1ccc(CC(=O)NC(=S)Nc2cccc(CO)c2)cc1` gave ABCB6 inh MLPCN inactive, Myeloid diff MLP inactive and Exocytosis inh inactive.
CN(C)S(=O)(=O)N1C(=O)c2ccccc2C1=O was read as ABCB6 inh MLPCN inactive, Myeloid diff MLP inactive and Exocytosis inh inactive.
Screening OC(COCC1CC=CCC1)Cn1cnc2ccccc21 (stereo unspecified) returned ABCB6 inh MLPCN inactive, Myeloid diff MLP inactive and Exocytosis inh inactive.
`COc1cccc(-c2nn(C)c3sc(C(=O)N4CCOCC4)cc23)c1` gave ABCB6 inh MLPCN inactive, Myeloid diff MLP inactive and Exocytosis inh inactive.
CC(=O)c1ccc(N(CC(=O)NC2CCCC2)C(=O)c2csnn2)cc1 was read as ABCB6 inh MLPCN inactive, Myeloid diff MLP inactive and Exocytosis inh inactive.
For Cc1nn(Cc2ccccc2)c(Cl)c1C(=O)OCc1nnc(-c2ccc(Cl)cc2)o1 the results were ABCB6 inh MLPCN inactive, Myeloid diff MLP active, Exocytosis inh inactive, Myeloid diff inactive and GFP autofluor inactive.
Screening Cc1csc(-c2cc(C(=O)NCc3cc(C(F)(F)F)cc(C(F)(F)F)c3)n[nH]2)c1 returned ABCB6 inh MLPCN inactive, Myeloid diff MLP active, Exocytosis inh inactive, Myeloid diff inactive and GFP autofluor inactive.
For CCN(CC)S(=O)(=O)c1ccc(NC(=O)c2ccc(OCC3CCCO3)cc2)cc1 (stereo unspecified) the results were ABCB6 inh MLPCN inactive, Myeloid diff MLP inactive and Exocytosis inh inactive.
For O=C(N/N=C/c1ccc([N+](=O)[O-])o1)c1ccc2c(c1)OCO2 the results were ABCB6 inh MLPCN inactive, Myeloid diff MLP inactive, Exocytosis inh inactive, Myeloid diff inactive and GFP autofluor inactive.
For O=C(O)c1ccc(NC(C(=O)c2ccccc2)c2ccccc2)cc1 (stereo unspecified) the results were ABCB6 inh MLPCN inactive, Myeloid diff MLP inactive and Exocytosis inh inactive.
Screening CCC(C(=O)NC1CCCC1)n1c(-c2cc3ccccc3[nH]2)nc2ccccc21 (stereo unspecified) returned Myeloid diff MLP inactive and Exocytosis inh inactive.
`O=C(COc1ccc2ccc(=O)oc2c1)NC1CCCC1` gave ABCB6 inh MLPCN inactive, Myeloid diff MLP active, Exocytosis inh inactive, Myeloid diff inactive and GFP autofluor inactive.
Screening CN1/C(=C\C(=O)c2cncc(Br)c2)C(C)(C)c2ccccc21 returned ABCB6 inh MLPCN inactive, Myeloid diff MLP active, Exocytosis inh inactive, Myeloid diff inactive and GFP autofluor 20.0.
For NC(Cc1ccc(F)cc1)c1csc(Nc2nccc(C(F)(F)F)n2)n1 (stereo unspecified) the results were ABCB6 inh MLPCN inactive, Myeloid diff MLP inactive and Exocytosis inh inactive.
Screening [O-][n+]1ccccc1/C=C/c1ccccc1 returned ABCB6 inh MLPCN inactive, Myeloid diff MLP inactive and Exocytosis inh inactive.
`N=c1n(CC(=O)c2ccc([N+](=O)[O-])cc2)c2ccccc2n1Cc1ccc(Cl)cc1` gave ABCB6 inh MLPCN inactive, Myeloid diff MLP inactive and Exocytosis inh inactive.
Screening O=c1[nH]nc(Cc2ccccc2)c2ccccc12 returned ABCB6 inh MLPCN inactive, Myeloid diff MLP inactive and Exocytosis inh inactive.
Screening O=[N+]([O-])c1ccc2[nH]c(O)c(N=Nc3ccc(F)cc3)c2c1 returned ABCB6 inh MLPCN inactive, Myeloid diff MLP active, Exocytosis inh inactive, Myeloid diff inactive and GFP autofluor 9.8.
